Assay results reported in PubChem BioAssay AID1159580 (chemical genetic matrix, 2015).
Values joined by “and” are separate entries in the source; they are usually repeats but may differ in a detail not shown here. Identical values can stand only once. About 2,000 (36%) of roughly 5,500 compounds were called active. About 18% were inconclusive and are not listed. No stated cut-off is given here; in the data, active means normalized growth mostly below about 0.91 (no sharp cut-off); inconclusive means no clear call, values can overlap the other calls; inactive means mostly above about 0.92. This is one part of the list.

Test: chemical genetic growth profiling, strain panel (AID 1159580);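 further: tested at 20 µM; growth read once vehicle control cultures reached saturation at 30 °C; 1 = growth at the plate median or of vehicle wells; lower values mean less growth of the strain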
Details: S. cerevisiae deletion strains, growth OD

Measured: normalized growth

CCC[C@H](N[C@@H](C)C(=O)N1[C@H](C(=O)O)C[C@@H]2CCCC[C@@H]21)C(=O)OCC
inactive: locus YAL013W, strain DEP1, hits give low values 1.01 | locus YAL021C, strain ccr4, hits give low values 1.01 | locus YAL026C, strain drs2, hits give low values 1.01 | locus YAL030W, strain snc1, hits give low values 1.02 | locus YBL061C, strain skt5, hits give low values 1.01 | locus YBR009C, strain hhf1, hits give low values 1.01 | locus YBR021W, strain FUR4, hits give low values 1.03 | locus YBR023C, strain chs3, hits give low values 1.02 | locus YBR171W, strain sec66, hits give low values 1.02 | locus YBR229C, strain ROT2, hits give low values 1 | locus YBR231C, strain swc5, hits give low values 1.02 | locus YBR279W, strain paf1, hits give low values 1.01 | locus YCL011C, strain gbp2, hits give low values 1.01 | locus YCL016C, strain dcc1, hits give low values 1.01 | locus YCL029C, strain bik1, hits give low values 1.04 | locus YCL069W, strain vba3, hits give low values 1.02 | locus YCR088W, strain abp1, hits give low values 1.02 | locus YDL005C, strain med2, hits give low values 1.01 | locus YDL035C, strain GPR1, hits give low values 1.01 | locus YDL040C, strain nat1, hits give low values 1.01 | locus YDL074C, strain BRE1, hits give low values 1.02 | locus YDL101C, strain DUN1, hits give low values 1.01 | locus YDL134C, strain PPH21, hits give low values 1.01 | locus YDL185W, strain tfp1, hits give low values 1.02 | locus YDL192W, strain arf1, hits give low values 1.02 | locus YDR001C, strain nth1, hits give low values 1.01 | locus YDR069C, strain doa4, hits give low values 1.03 | locus YDR101C, strain arx1, hits give low values 1.01 | locus YDR137W, strain rgp1, hits give low values 0.99 | locus YDR150W, strain NUM1, hits give low values 1.02 | locus YDR159W, strain sac3, hits give low values 1.02 | locus YDR162C, strain NBP2, hits give low values 1.01 | locus YDR195W, strain ref2 1.04 | locus YDR297W, strain sur2, hits give low values 1.02 | locus YDR318W, strain mcm21, hits give low values 1.02 | locus YDR334W, strain swr1, hits give low values 1.01 | locus YDR335W, strain msn5, hits give low values 1.01 | locus YDR388W, hits give low values 1.03 | locus YDR392W, strain spt3, hits give low values 0.981 | locus YDR502C, strain sam2, hits give low values 1.01 | locus YEL003W, strain gim4, hits give low values 1.01 | locus YEL037C, strain rad23, hits give low values 1.02 | locus YEL061C, strain CIN8 (second series), hits give low values 1.01 | locus YEL061C, strain CIN8, hits give low values 1 | locus YER015W, strain faa2, hits give low values 1.01 | locus YER016W, strain bim1, hits give low values 1.02 | locus YER110C, hits give low values 1.02 | locus YER111C, strain swi4, hits give low values 1.02 | locus YER155C, strain BEM2 (second series), hits give low values 1.05 | locus YER155C, strain BEM2, hits give low values 1 | locus YER167W, strain BCK2, hits give low values 1.02 | locus YFR010W, strain ubp6, hits give low values 1.03 | locus YGL078C, strain dbp3, hits give low values 1.02 | locus YGL086W, strain mad1, hits give low values 1.02 | locus YGL167C, strain pmr1, hits give low values 1.02 | locus YGL173C, strain kem1, hits give low values 1.01 | locus YGL227W, strain vid30, hits give low values 1.02 | locus YGL240W, strain doc1, hits give low values 1.03 | locus YGL248W, strain PDE1, hits give low values 1.01 | locus YGL253W, strain hxk2, hits give low values 1.02 | locus YGR078C, strain PAC10, hits give low values 1.02 | locus YGR135W, strain pre9, hits give low values 1.01 | locus YGR229C, strain SMI1, hits give low values 1.02 | locus YGR252W, strain gcn5, hits give low values 1.01 | locus YHR013C, strain ard1, hits give low values 1.02 | locus YHR027C, strain rpn1, hits give low values 1.02 | locus YHR030C, strain SLT2, hits give low values 1.01 and 1 | locus YHR079C, strain IRE1 (second series), hits give low values 1.01 | locus YHR079C, strain IRE1, hits give low values 0.993 | locus YHR094C, strain hxt1, hits give low values 1.02 | locus YHR129C, strain ARP1, hits give low values 1.01 | locus YHR142W, strain chs7, hits give low values 1.03 | locus YHR200W, strain rpn10, hits give low values 1.03 | locus YIL066C, strain RNR3, hits give low values 1.02 | locus YIL073C, strain SPO22, hits give low values 1.03 | locus YIL125W, strain kgd1, hits give low values 1.02 | locus YIR030C, strain dcg1, hits give low values 1.01 | locus YJL092W, strain hpr5, hits give low values 1.01 | locus YJL095W, strain BCK1 (second series), hits give low values 1.02 | locus YJL095W, strain BCK1, hits give low values 1.01 and 1 | locus YJL115W, strain asf1, hits give low values 1.02 | locus YJL129C, strain trk1, hits give low values 1.01 | locus YJL134W, strain LCB3, hits give low values 1.02 | locus YJL154C, strain vps35, hits give low values 1.01 | locus YJL164C, strain tpk1, hits give low values 1.01 | locus YJL166W, strain qcr8, hits give low values 1.04 | locus YJL168C, strain set2, hits give low values 1.02 | locus YJL187C, strain SWE1 (second series), hits give low values 1.01 | locus YJL187C, strain SWE1, hits give low values 1.01 | locus YJR043C, strain POL32, hits give low values 1.01 | locus YJR066W, strain TOR1, hits give low values 0.96
